The source of these data is PubChem BioAssay (NCATS).

In assay [1] the target is Rap guanine nucleotide exchange factor 3 (Homo sapiens) (UniProt O95398). Briefly: Confirmatory qHTS for antagonist of cAMP-regulated guanine nucleotide exchange factor 3 (EPAC1) (AID 1645880).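 For activity, negative = inhibition: plate controls were DMSO only for no effect and full effect of the ATA control for full effect.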 Note: nearly all actives have a fitted effect of over 55% in size. Note: potency is the fitted concentration of half-maximal effect. Conditions: EPAC1 Rap1B-BODIPY-GDP exchange, fluorescence; activity, negative = inhibition: at 115 µM (top of the series). The procedure, abridged: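 Released BODIPY-GDP fluoresces less than Rap1-bound BODIPY-GDP; the signal is followed at 480/540 nm at 5-min intervals over 30 min, after 5 min at room temperature. Reactions contain 100 nM EPAC1, 250 nM RAP1B-BODIPY-GDP and 50 uM GDP; results are normalized to ATA and DMSO.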
(In general: Quantitative high-throughput screening tests each substance at several concentrations.)

Assay [2] concerns the target Rap guanine nucleotide exchange factor 4 (Homo sapiens) (UniProt Q8WZA2). Briefly: Confirmatory qHTS for agonist of cAMP-regulated guanine nucleotide exchange factor 4 (EPAC2) (AID 1645884). For activation: % is set by controls: 0 for no effect and ±100 for the full control effect.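 Note: nucleotide exchange releases bodipy-GDP from Rap1 and this lowers its fluorescence; nearly all actives have a fitted effect of over 65% in size.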 Note: potency is the fitted concentration of half-maximal effect.
The target in assay [3] is Rap guanine nucleotide exchange factor 3 (Homo sapiens) (UniProt O95398). As to the kind of experiment: Counterscreen qHTS for antagonist of cAMP-regulated guanine nucleotide exchange factor 3 (EPAC1) (AID 1645888). Note: % of control where 0% means no effect. An outline of the steps: (§1)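 Rap1B–BODIPY-GDP (250 nM) with 50 uM GDP; compounds pin-transferred to 9.74 nM–152 uM final (activator) or from 7.32 nM upwards (inhibitor). Fluorescence Ex/Em 480/540 nm read at 5 and 30 min, then after adding cAMP or buffer, at room temperature.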

In assay [4] the target is Tumor susceptibility gene 101 protein (Homo sapiens) (UniProt Q99816). As to the kind of experiment: qHTS Assay for Iinhibitors of HIV-1 Budding by Blocking the Interaction of PTAP/TSG101: Hit Validation (AID 651600). Note: nearly all actives have a fitted effect of over 70% in size. Note: potency is the fitted concentration of half-maximal effect. The procedure, abridged:
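FITC-PTAP peptide (50 nM final) binding to Tsg101 binding domain (10 uM final) was measured by polarization after 20 min at r.t. with compounds, in 10 mM HEPES pH 7.5 buffer with 0.15 M NaCl and 0.01% Tween 20.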

For assay [5], the target named is Rap guanine nucleotide exchange factor 4 (Homo sapiens) (UniProt Q8WZA2). Briefly: Confirmatory qHTS for antagonist of cAMP-regulated guanine nucleotide exchange factor 4 (EPAC2) (AID 1645885). For activity change, negative = inhibition: % is set by controls: 0 for no effect and ±100 for the full control effect. Note: nearly all actives have a fitted effect of over 25% in size. Note: potency is the fitted concentration of half-maximal effect.
For assay [6], the target named is Rap guanine nucleotide exchange factor 3 (Homo sapiens) (UniProt O95398). Briefly: Counterscreen qHTS for agonist of cAMP-regulated guanine nucleotide exchange factor 3 (EPAC1) (AID 1645889). For activation: % of control where 0% means no effect. Note: nearly all actives have a fitted effect of over 40% in size. Note: potency is the fitted concentration of half-maximal effect. The procedure, abridged:
as §1
(A counterscreen serves to expose hits that act by an unwanted route or on another target.)

Assay [7] can be described thus: Counterscreen for APE1 Inhibitors: Fluorescent Dye Displacement Assay (AID 2564).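 Note: loss of thiazole orange fluorescence as the dye is displaced from duplex DNA; 0% = ThO with dsDNA and no compound and -100% = ThO without dsDNA.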 An outline of the steps: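 Endpoint fluorescence read at 480 nm excitation / 540 nm emission; DNA-binding compounds lower signal by displacing 250 nM Thiazole Orange from 50 nM dsDNA containing a tetrahydrofuran abasic site, Tris-HCl pH7.5 buffer with NaCl and MgCl2.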
Assay [8] deals with Endonuclease 4 (Escherichia coli (strain K12)) (UniProt P0A6C1). As to the kind of experiment: Counterscreen for APE1 Inhibitors: qHTS Assay for Inhibitors of Endonuclease IV (AID 2565).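 Note: plate controls were uninhibited enzyme wells for no effect and no enzyme buffer wells for full effect.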 The procedure, abridged: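 Read-out: fluorescence rise (ex 525/em 598 nm) from incision of a TAMRA/BHQ-2 double-stranded THF abasic-site substrate (50 nM), measured kinetically; third-minus-first read difference gave reaction progress. Enzyme 2 nM.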

The target of assay [9] is DNA repair nuclease/redox regulator APEX1 (Homo sapiens) (UniProt P27695). As to the kind of experiment: Confirmation qHTS Assay for Inhibitors of the Human Apurinic/apyrimidinic Endonuclease 1 (APE1) (AID 2572). Note: potency is the fitted concentration of half-maximal effect; nearly all actives have a fitted effect of over 30% in size. To be noted: purified APE1, fluorogenic abasic-site DNA cleavage. An outline of the steps: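 APE1 preincubated 15 min RT with compound; 50 nM TAMRA/BHQ-2 THF-abasic duplex added; kinetic fluorescence, 3 reads at 60 s intervals, Ex 525/Em 598; progress = read 3 minus read 1.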

Assay [10] shares this target. As to the kind of experiment: qHTS FP-Based Assay for Inhibitors of the Human Apurinic/apyrimidinic Endonuclease 1 (APE1) (AID 2573). Note: % is set by controls: 0 for no effect and ±100 for the full control effect.
Assay [11] is described as follows: Stat Signaling Pathway (AID 446; active = well fitted curve in either direction with a large enough effect, not every such curve was filed as active;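 note: ME-180 cervical cancer cells given 40 pM IL-6 alongside compound; SIE-controlled beta-lactamase reporter measured as 460/530 nm FRET emission ratio; % is set by controls: 0 for no effect and ±100 for the full control effect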). An outline of the steps: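 Emission at 460 and 530 nm (excitation 405 nm) reports SIE-controlled beta-lactamase in ME-180 cells. Cells received compound with 40 pM IL-6 for 5 hrs at 37 C; data scaled between 300 pM IL-6 and 125 nM JAK-inhibitor controls.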
The target of assay [12] is Glucocorticoid receptor (Homo sapiens) (UniProt P04150). As to the kind of experiment: GR-GFP Redistribution (AID 450;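 active = compounds whose dose series gives a full or clear partial fitted curve of increased nuclear translocation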; note: potency is the fitted concentration of half-maximal effect). To be noted: U2OS GR-GFP nuclear translocation, laser cytometry, 2 h.

Unmarked numbers belong to inactive results. Records with an inconclusive call do not appear. The list shows a part of the results. Calls of active or inactive are those of the source. Unless noted, calls come from the whole dose curve; as a rule, active = well fitted curve in the direction sought with a large enough effect; inconclusive = small, poorly fitted or top-dose-only effect, or another doubt; inactive = no such curve, though single readings can be large; an effect the other way counts as inactive or inconclusive.

Sequence of Rap guanine nucleotide exchange factor 4 (Homo sapiens) (Q8WZA2 whole entry, looked up): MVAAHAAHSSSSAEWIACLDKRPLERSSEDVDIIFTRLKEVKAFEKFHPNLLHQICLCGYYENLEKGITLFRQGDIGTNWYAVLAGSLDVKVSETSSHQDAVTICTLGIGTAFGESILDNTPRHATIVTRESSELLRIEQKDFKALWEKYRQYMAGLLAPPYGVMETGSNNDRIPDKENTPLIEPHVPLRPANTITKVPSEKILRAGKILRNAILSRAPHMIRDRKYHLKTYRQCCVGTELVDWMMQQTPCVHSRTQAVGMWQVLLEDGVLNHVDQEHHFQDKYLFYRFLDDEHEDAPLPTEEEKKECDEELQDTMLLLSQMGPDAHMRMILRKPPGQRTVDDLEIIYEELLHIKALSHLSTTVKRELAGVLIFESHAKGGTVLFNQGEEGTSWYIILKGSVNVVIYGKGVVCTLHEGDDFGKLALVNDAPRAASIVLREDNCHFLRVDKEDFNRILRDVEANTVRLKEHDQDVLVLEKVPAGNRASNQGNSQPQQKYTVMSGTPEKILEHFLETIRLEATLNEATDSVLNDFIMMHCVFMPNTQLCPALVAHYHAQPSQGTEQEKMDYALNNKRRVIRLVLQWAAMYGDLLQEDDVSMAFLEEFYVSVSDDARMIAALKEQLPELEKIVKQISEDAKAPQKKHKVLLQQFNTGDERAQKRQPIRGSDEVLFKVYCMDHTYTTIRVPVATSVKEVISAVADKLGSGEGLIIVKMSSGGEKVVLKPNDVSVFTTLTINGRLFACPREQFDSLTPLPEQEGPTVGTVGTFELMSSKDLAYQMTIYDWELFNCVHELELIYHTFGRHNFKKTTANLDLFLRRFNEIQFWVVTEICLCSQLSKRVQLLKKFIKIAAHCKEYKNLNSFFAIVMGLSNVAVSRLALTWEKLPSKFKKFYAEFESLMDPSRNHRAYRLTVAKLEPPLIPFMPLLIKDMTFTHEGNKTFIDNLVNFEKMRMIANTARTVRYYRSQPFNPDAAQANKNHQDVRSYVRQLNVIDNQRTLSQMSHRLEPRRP
Sequence of Tumor susceptibility gene 101 protein (Homo sapiens) (Q99816 whole entry, looked up, the tested form may be a part): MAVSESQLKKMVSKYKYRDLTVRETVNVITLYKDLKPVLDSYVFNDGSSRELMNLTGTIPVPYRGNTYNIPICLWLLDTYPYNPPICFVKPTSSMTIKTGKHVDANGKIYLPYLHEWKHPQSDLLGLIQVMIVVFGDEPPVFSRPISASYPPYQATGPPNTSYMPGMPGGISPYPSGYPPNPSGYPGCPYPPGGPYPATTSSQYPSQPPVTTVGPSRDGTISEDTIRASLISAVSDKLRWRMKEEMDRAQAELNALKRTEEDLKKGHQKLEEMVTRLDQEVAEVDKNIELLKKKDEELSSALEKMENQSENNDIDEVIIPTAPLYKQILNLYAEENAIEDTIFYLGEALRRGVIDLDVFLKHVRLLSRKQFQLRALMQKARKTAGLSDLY
Sequence of Rap guanine nucleotide exchange factor 3 (Homo sapiens) (O95398 whole entry, looked up): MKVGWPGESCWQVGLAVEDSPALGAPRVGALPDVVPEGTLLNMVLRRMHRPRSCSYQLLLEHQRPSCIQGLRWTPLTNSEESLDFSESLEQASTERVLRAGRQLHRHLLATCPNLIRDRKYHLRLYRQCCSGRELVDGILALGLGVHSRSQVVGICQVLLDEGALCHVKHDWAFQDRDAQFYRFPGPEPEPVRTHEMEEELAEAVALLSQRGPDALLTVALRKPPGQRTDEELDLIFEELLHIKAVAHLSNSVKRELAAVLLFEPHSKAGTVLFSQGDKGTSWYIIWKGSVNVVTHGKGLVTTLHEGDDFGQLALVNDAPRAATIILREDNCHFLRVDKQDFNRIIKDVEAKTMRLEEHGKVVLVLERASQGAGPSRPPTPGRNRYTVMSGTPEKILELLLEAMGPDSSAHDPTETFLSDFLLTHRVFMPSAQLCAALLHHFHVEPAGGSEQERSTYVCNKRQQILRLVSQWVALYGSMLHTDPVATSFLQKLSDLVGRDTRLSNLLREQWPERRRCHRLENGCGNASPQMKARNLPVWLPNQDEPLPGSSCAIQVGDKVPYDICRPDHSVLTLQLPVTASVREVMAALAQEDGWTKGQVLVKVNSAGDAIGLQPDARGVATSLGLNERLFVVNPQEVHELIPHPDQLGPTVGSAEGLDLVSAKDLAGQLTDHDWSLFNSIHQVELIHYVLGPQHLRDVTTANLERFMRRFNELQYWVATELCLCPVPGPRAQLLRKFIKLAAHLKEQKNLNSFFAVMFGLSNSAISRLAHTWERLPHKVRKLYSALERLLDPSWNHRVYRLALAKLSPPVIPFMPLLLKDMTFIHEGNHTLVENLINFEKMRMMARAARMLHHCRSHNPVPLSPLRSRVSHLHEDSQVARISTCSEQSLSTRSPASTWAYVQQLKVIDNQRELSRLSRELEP
Sequence of DNA repair nuclease/redox regulator APEX1 (Homo sapiens) (P27695 whole entry, looked up): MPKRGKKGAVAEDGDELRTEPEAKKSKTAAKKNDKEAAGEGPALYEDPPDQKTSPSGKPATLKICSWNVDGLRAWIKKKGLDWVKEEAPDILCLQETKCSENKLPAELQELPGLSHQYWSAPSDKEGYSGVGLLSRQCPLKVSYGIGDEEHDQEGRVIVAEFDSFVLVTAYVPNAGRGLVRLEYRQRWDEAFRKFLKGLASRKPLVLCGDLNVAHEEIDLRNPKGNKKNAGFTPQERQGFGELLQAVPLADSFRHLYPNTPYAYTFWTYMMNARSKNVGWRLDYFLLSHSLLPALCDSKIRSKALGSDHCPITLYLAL
Sequence of Glucocorticoid receptor (Homo sapiens) (P04150 whole entry, looked up): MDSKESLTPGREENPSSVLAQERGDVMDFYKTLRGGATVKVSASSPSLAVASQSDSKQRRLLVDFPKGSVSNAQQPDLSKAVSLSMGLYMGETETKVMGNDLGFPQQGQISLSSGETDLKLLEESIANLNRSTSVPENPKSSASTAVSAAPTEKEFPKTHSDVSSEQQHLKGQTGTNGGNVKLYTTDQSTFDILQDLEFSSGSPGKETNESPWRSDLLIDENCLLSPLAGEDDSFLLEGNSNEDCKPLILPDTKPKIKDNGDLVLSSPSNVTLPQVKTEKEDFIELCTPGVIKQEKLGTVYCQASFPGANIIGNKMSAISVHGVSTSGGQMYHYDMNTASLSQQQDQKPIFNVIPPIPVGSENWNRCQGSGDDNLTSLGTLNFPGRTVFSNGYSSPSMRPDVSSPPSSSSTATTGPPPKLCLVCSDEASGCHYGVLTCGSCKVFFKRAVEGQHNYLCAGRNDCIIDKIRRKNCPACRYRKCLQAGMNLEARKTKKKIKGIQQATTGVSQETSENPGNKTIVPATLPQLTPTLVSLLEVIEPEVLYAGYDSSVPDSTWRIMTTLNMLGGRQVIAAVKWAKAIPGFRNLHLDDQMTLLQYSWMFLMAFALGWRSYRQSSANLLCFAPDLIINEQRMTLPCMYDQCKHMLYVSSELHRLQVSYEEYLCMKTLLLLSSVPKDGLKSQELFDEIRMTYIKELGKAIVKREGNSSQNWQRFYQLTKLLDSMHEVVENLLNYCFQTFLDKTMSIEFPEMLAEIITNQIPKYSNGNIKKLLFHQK

In the case of `Cc1ccc(/C=C/C(=O)c2ccc(N3CCOCC3)cc2)s1`, the Potency result in assay [1] and in assay [3] was “inactive” in each case. The Potency in assay [2] is 100 µM (active).

For `Cc1nc2ccccc2n2c(O)c(CC(=O)O)cc12`, the Potency in assay [4] was 14.6 µM (active); in [2], 112 µM (active); in assay [6], 44.7 µM (active). The Potency result in assay [1], in assay [5] and in assay [3] was “inactive” in each case.

Consider `O=C(NCc1ccc(F)cc1)c1cccc2c1C(=O)c1ccc(N3CCC(Cc4ccccc4)CC3)cc1S2(=O)=O`, for which, in assay [4], the Potency was 10.3 µM (active). Besides, the Potency result in assay [1] and in assay [5] was “inactive” in each case. Further, the activation in assay [2] is 30% [at 17.1 µM, percent relative to cAMP agonist control]. Further, the activity change, negative = inhibition in assay [3] is 83.7% [at 30.8 µM].

As for `CCN(CC)c1ccc2cc(S(=O)(=O)c3ccc(Cl)cc3)c(=O)oc2c1`, the Potency was 18.3 µM (active) in assay [4], 100 µM (active) in assay [2] and 42.6 µM (active) in assay [5]. Moreover, the Potency result in assay [1] and in assay [3] was “inactive” in each case.

`COc1ccccc1NC(=O)/C(C#N)=C/c1cc([N+](=O)[O-])ccc1N1CCCC1`: the Potency in assay [4] was 14.6 µM (active); in [2], 112 µM (active); in assay [5], 75.7 µM (active). In addition, the Potency entry in assay [1] and in assay [3] was “inactive” each time.

For the compound `N#Cc1c(-c2cccs2)nc(SCC(=O)c2ccc(Br)cc2)[nH]c1=O`, the call in [7], in assay [8] and in assay [10] was inactive. Further, the Potency in assay [9] was 15.8 µM (active); in assay [1] it was 22.4 µM (active). In addition, the activation is 8.4% [at 17.1 µM, percent relative to cAMP agonist control] in assay [2] and 12.5% [at 30.8 µM] in assay [6]. The Potency entry in assay [5] was “inactive”.

`Cc1ccccc1C(=O)Nc1ccc(C(=O)OCc2cc(=O)n3c4c(sc3n2)CCCC4)cc1`: the Potency entry in [1], in assay [2], in assay [5] and in assay [6] was “inactive” each time.

`O=C(O)c1ccccc1C1=Nc2ccc(O)cc2Oc2cc(O)ccc21`: the Potency is 13 µM (active) in assay [4] and 15.8 µM (active) in assay [6]. Moreover, the Potency result in assay [1] and in [5] was “inactive” in each case. The activation in assay [2] is 14.2% [at 17.1 µM, percent relative to cAMP agonist control]. In assay [3], the activity change, negative = inhibition was -1.01% [at 30.8 µM].

Consider `COc1cccc2c1C(=O)c1c(O)c3c(c(O)c1C2=O)CC(O)(C(C)=O)CC3OC1CC(N(C)C)C(O)C(C)O1` (stereo not drawn), for which the Potency in [4] was 9.19 µM (active). The Potency result in assay [1] and in assay [5] was “inactive” each time. Besides, the activation in assay [2] is 10.6% [at 17.1 µM, percent relative to cAMP agonist control]. The activity change, negative = inhibition in assay [3] is 80.1% [at 30.8 µM].

For the compound `COc1ccc2c3c(cccc13)C(=O)CC2`, the Potency in assay [4] is 18.3 µM (active); in assay [2], 112 µM (active); in assay [6], 31.6 µM (active). Moreover, the Potency result in assay [1] and in [5] was “inactive” each time.

`CC(=O)Nc1ccc(Nc2c3c4c(cccc4n(C)c2=O)C(=O)c2ccccc2-3)cc1`: the Potency entry in assay [1] and in assay [3] was “inactive” throughout. Further, the Potency in assay [2] is 100 µM (active).

As to `Cc1cc(/C=C2\SC(=S)N(C)C2=O)c(C)n1-c1ccccc1O`, the Potency result in assay [1] and in assay [5] was “inactive” throughout. Also, the results for the Potency in assay [2] and in assay [6] were 100 µM (active) and 89.1 µM (active), respectively.

For the compound `COCCn1c2nc(=O)n(-c3ccccc3)c(=O)c-2nc2ccccc21`, in assay [1], the Potency entry was “inactive”. For the same compound, the figures for the Potency in assay [2], in assay [5] and in [6] were 100 µM (active), 75.7 µM (active) and 39.8 µM (active), respectively.

Take `Cn1nc(-c2ccccc2)c2nc3ccccc3nc21`: the Potency in [4] was 16.3 µM (active); in [2], 100 µM (active); in assay [5] it was 75.7 µM (active). Besides, the Potency entry in assay [1], in assay [3] and in [6] was “inactive” throughout.

Take `Cc1nn(C)c(C)c1N1C(=O)c2cccc3c(N)ccc(c23)C1=O`: the results for the Potency in [4], in assay [2] and in [6] were 2.59 µM (active), 5.01 µM (active) and 11.2 µM (active), respectively. Further, the Potency result in assay [1] and in assay [5] was “inactive” in each case.

In the case of `O=c1c(/C=C(\O)c2ccc(F)cc2)nc2ccccc2n1-c1ccccc1`, the Potency entry in assay [4], in assay [1], in assay [5] and in assay [3] was “inactive” throughout. Also, the Potency in [2] was 100 µM (active).

As for `O=C(C(=Cc1ccc(O)cc1)c1ccccc1)c1ccccc1`, the Potency entry in [1], in assay [2] and in [3] was “inactive” in each case.

Turning to `Cc1ccc(OCc2nc3ccccc3n2CC(C)C)cc1`, the Potency result in [1], in [2], in assay [5] and in assay [6] was “inactive” in each case.

With `Cc1ccc2oc(=O)c(/C=C(\O)c3ccccc3)nc2c1`, the Potency result in [4], in assay [1] and in assay [5] was “inactive” each time. The activation was 10.1% [at 17.1 µM, percent relative to cAMP agonist control] in assay [2] and 12.5% [at 30.8 µM] in [6]. For the same compound, the activity change, negative = inhibition in assay [3] is 0.517% [at 30.8 µM].

For `COc1ccc2noc3c2c1C(=O)c1ccccc1-3`, the Potency entry in assay [1] and in assay [5] was “inactive” in each case. The Potency is 112 µM (active) in [2] and 20 µM (active) in [6].

On to `CCN(CC)c1ccc2cc(-c3nnc(-c4ccncc4)o3)c(=O)oc2c1`, for which the call in [11] was inactive. Besides, the Potency in assay [12] was 3.51 µM (active); in assay [2] it was 100 µM (active); in assay [5], 75.7 µM (active). The Potency result in assay [4], in assay [1] and in assay [3] was “inactive” each time.

For the compound `CNc1ccc2c3c(cccc13)C(=O)N(C)C2=O`, the results for the Potency in assay [4], in assay [2] and in assay [5] were 2.06 µM (active), 112 µM (active) and 84.9 µM (active), respectively. The Potency result in [1] is “inactive”.

For the compound `CC1=Nc2ccccc2/C1=C\c1nc(-c2ccc(F)cc2)oc1O`, the Potency in assay [4] was 29.1 µM (active); in [2], 112 µM (active); in assay [6], 25.1 µM (active). Besides, the Potency result in assay [1], in assay [5] and in assay [3] was “inactive” each time.
